Hits are enriched below; roughly 3.7% of the tested compounds scored in any of these assays.
HttQ103 aggreg: qHTS Multiplex Assay to Identify Dual Action Probes in a Cell Model of Huntington: Aggregate Formation (GFP); PC12 HttQ103-GFP aggregates, Acumen cytometry, 40 h; Potency, µM (top dose mostly 46.1 µM), without a hit: at the top dose activity change, negative = inhibition, most hits filed as inhibitors; hit rate 1.1% among 220,000; further: on the % scale 0 is the no-effect control and ±100 the full control effect; nearly all actives have a fitted effect of over 60% in size
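Ecdysone-promoter PC12 model expressing HTT exon 1 Q103 fused to GFP, induced by tebufenozide at 100 nM final. Compounds titrated; aggregates sized 1–25 µm scored on a 488 nm laser cytometer.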
Tau fluor counter: Counterscreen qHTS for Inhibitors of Tau Fibril Formation, Fluorescence Polarization; AID 1463, 2008; Potency, µM (series often up to 57.7 µM), for the others: at the highest dose activity change, negative = decrease; hit rate 0.93% among 280,000; tau K18 P301L Alexa594 fluorescence, heparin fibrillization; further: on the % scale 0 is the no-effect control and ±100 the full control effect; nearly all actives have a fitted effect of over 55% in size
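Human tau K18 P301L (15 uM unlabeled, 0.24 uM Alexa 594-labeled) in 100 mM sodium acetate pH 7 with 20 uM heparin, 6 hr at 37 C. ThT 30 uM added, 1 hr ambient; Alexa 594 FP and total fluorescence read at 555/632 nm.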
HTT ATP protect: qHTS Multiplex Assay to Identify Dual Action Probes in a Cell Model of Huntington: Cytoprotection (ATP); Potency, µM (highest dose often 56.4 µM), inactives show cytoprotection (ATP increase), usual class: activators; AID 1471, 2008; hit rate 0.14% among 230,000; PC12 HTT-Q103 induced, cytoprotection, ATP luminescence, 40 h; further: % of control where 0% means no effect; nearly all actives have a fitted effect of over 45% in size
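Compounds added alongside 100 nM tebufenozide, which induces toxic Q103 huntingtin exon 1-GFP in stable PC12 cells; surviving cells quantified by luminescent ATP measurement. Medium: phenol red-free DMEM, 5% equine and 5% calf serum.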
Tau fibril ThT: qHTS for Inhibitors of Tau Fibril Formation, Thioflavin T Binding. Microtubule-associated protein tau (Homo sapiens), P10636. recombinant tau K18 P301L (four-repeat tau fragment), heparin-induced fibrillization, ThT fluorescence. Potency, µM (series often up to 57.4 µM), inactives show top-dose activity, negative = inhibition, hits mostly inhibitors. hit rate 2.1% among 270,000. AID 1460, 2008; further: on the % scale 0 is the no-effect control and ±100 the full control effect; nearly all actives have a fitted effect of over 55% in size
Target sequence (P10636 561-689 P618L limits assumed): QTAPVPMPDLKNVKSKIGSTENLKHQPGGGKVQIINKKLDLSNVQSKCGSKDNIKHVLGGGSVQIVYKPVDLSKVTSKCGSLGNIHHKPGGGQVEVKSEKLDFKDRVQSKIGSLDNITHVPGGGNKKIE
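In this qHTS, human K18 P301L tau is incubated with compound and heparin for 6 hr at 37 C, and Thioflavin T fluorescence then reports fibril load.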
Tau FP inhib: qHTS for Inhibitors of Tau Fibril Formation, Fluorescence Polarization; Microtubule-associated protein tau (Homo sapiens), P10636; K18 P301L tau heparin fibrillization, Alexa594 FP, 6 h; Potency, µM (highest dose often 57.7 µM), without a hit: at the highest dose activity, negative = inhibition, actives largely listed as inhibitors; hit rate 0.39% among 280,000; AID 1468, 2008; further: on the % scale 0 is the no-effect control and ±100 the full control effect; nearly all actives have a fitted effect of over 55% in size
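Compound effects on tau fibrillization are measured by Alexa 594 fluorescence polarization (ex 555, em 632 nm). K18 P301L tau is used at 15 uM with 0.24 uM labeled tracer, and 20 uM heparin induces aggregation over 6 hr at 37 C.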
The depositor's hits bear a star; ? = inconclusive; / = no result shown; [ ] = dose if it differs, or a comment. The call rests on the fitted dose curve; in most records, active means well fitted curve in the direction sought with a large enough effect; inconclusive means small, poorly fitted or top-dose-only effect, or another doubt; inactive means no such curve, though single readings can be large; an effect the other way counts as inactive or inconclusive. Potency means the concentration at half of the fitted maximal effect.

SMILES	HttQ103 aggreg	Tau fluor counter	HTT ATP protect	Tau fibril ThT	Tau FP inhib
O=C(NCc1ccco1)c1nn2c(C(F)(F)F)cc(-c3cccs3)nc2c1Br	7.4%	-28.7%	13.9%	14.1µM*	?
O=[N+]([O-])c1ccc(-c2nc3ccc([N+](=O)[O-])cc3[nH]2)cc1	17.8µM*	?	-93.9%	2.82µM*	?
Cc1ccc(-c2nc(C(Cl)Cl)c3ccccc3n2)cc1	0.891µM*	-16.5%	-79.6%[10 µM]	/	-10.0%
N#Cc1c(/N=C/c2cc3ccccc3s2)sc2c1CCC2	-8.0%	-6.8%	-30.3%[10 µM]	1.26µM*	-0.9%
Cc1c(N(C)C)nc2ccccc2c1N	10.7%	6.9%	9.4%	3.3%	1.3%
O=C(N=Nc1ccc(NOC(=O)c2ccccc2Br)cc1)c1ccccc1O	?	?	-29.5%	10µM*	?
Cc1oc(-c2ccc(C(=O)Nc3cccc(C(F)(F)F)c3)cc2)nc1CSc1ccccc1	/	?	/	5.5%	14.1µM*
CCOC(=O)c1c(-c2cccs2)csc1NC(=O)C(C)(C)C	14.1µM*	-5.9%	-73.5%	-10.5%	-2.7%
CC#CCC1(C(=O)OC)C(=O)NC[C@H]1c1ccccc1 (stereo partly specified)	/	-4.1%	?	-4.6%	1.4%
O=C1C=C(NC2=CC3OC(c4ccccc4)OCC3OC2=O)CCC1 (stereo unspecified)	-16.1%	-9.7%	12.8%[0.074 µM]	28.2µM*	?
COc1cccc(Cn2c(=O)cnc3cnc(Nc4ccccc4)nc32)c1	/	/	-41.8%	/	/
O=S(=O)(Nc1ccc(O)c(Sc2nc3ccccc3s2)c1)c1cccc2ccccc12	-7.3%	0.1%	22.6%[10 µM]	5.3%	1.7%
COc1cccc(Nc2nc(-c3sc(NC(=O)CC(C)C)nc3C)cs2)c1	?	15.8µM*[quencher]	-53.6%	15.8µM*	6.5%
CN(C)c1ccc(-c2cncnc2NCCN2CCOCC2)cc1	/	/	-120.0%	/	/
Nc1cc(S(=O)(=O)Nc2ccccc2Cl)ccc1N1CCCC1	-16.9%[9.22 µM]	-23.9%	0.8%[10 µM]	-7.0%	14.1%
CCCOc1ccc(N)cc1N	?	11.2µM*[quencher]	-131.6%	3.16µM*	7.08µM*
O=C1C(Cl)=C(Nc2ccccc2)C(=O)c2ccccc21	12.6µM*	3.55µM*[quencher]	-39.1%[10 µM]	3.16µM*	?
Cc1cc(C)c(/C=C/c2onc(C)c2S(=O)(=O)N2CCC(C(=O)N(C)Cc3ccccc3)CC2)c(C)c1	/	-1.0%	/	-5.1%	7.5%
CCN(CC)S(=O)(=O)c1ccc(C(=O)Nc2nnc(COC)o2)cc1	4.7%	-8.4%	-41.5%	-9.9%	-3.3%
O=C(NC1CCCCCC1)C1CCN(C(=O)N2CCOc3ccccc32)CC1	/	7.08µM*[quencher]	/	10.5%	?
CCO/C(=C/c1sc2ccc(OC)cc2[n+]1CCCS(=O)(=O)[O-])CC	11.1%	-4.5%	6.7%	-8.3%	-13.3%
CCCC[C@]1(C2CCCC2)Cc2cc(OCC(=O)O)c(Cl)c(Cl)c2C1=O	/	/	22.9%[1.9 µM]	/	/
CC=C1C2C=C(C)CC1(N)c1ccc(=O)[nH]c1C2 (stereo unspecified)	/	1.9%	-12.9%	1.0%	-7.7%
Cc1cccc(-c2nc(CSc3nncn4c3cc3oc(C)cc34)c(C)o2)c1	/	-21.8%	/	?	-6.4%
CCOc1ccc(NC(=O)CN(C)S(=O)(=O)c2ccc3[nH]c4c(c3c2)CCCC4)cc1	/	14.1µM*[quencher]	/	-16.3%	3.8%
SMILES	HttQ103 aggreg	Tau fluor counter	HTT ATP protect	Tau fibril ThT	Tau FP inhib
C=CCCC(=O)Nc1nc(C)c(-c2csc(Nc3cccc(OC)c3)n2)s1	-29.5%	?	-25.8%	14.1µM*	?
O=C(O/N=C\c1ccc(N2CCCCC2)c([N+](=O)[O-])c1)c1cccc(Cl)c1	2.5%	-23.8%	-0.1%	?	5.7%
COc1ccc(OC)c2c1C(=O)c1ccccc1C2=O	-14.6%	-25.9%	1.2%	35.5µM*	?
CCC1CN(C(=O)N2CCC(C(=O)NCCc3ccccc3C)CC2)c2ccccc2O1 (stereo unspecified)	/	-11.7%	/	-15.2%	16.0%
COc1ccccc1OC(C)C(=O)Nc1nc(-c2ccc(S(=O)(=O)N3CCOCC3)cc2)cs1 (stereo unspecified)	-7.4%	?	8.5%	-14.2%	3.6%
CCN(CC)c1ccc(NC(=O)Nc2cccc(C(C)=O)c2)cc1	-1.2%	17.8µM*[quencher]	-86.1%	?	13.3%
O=C(O)/C=C\C(=O)Nc1ccc(N2CCN(c3cccc(Cl)c3)CC2)cc1	-3.7%[9.22 µM]	-18.3%	2.9%[10 µM]	?	-1.1%
COc1ccc(Cl)cc1Nc1ccc2cc(S(=O)(=O)N3CCCCC3)ccc2n1	/	10µM*[quencher]	/	-8.9%	0.1%
COC(=O)C1=C(O)/C(=C\c2cc(C)n(-c3ccc(F)cc3)c2C)N=C1C	-28.3%	-23.0%	11.8%	?	0.1%
NC(=O)CSc1nc2ccc([N+](=O)[O-])cc2[nH]1	-15.6%	-16.2%	-27.2%	?	0.5%
CCOc1cccc(=O)c2c(C)n(C)c(C)c12	-3.5%	-14.5%	-9.2%	15.8µM*	-13.6%
Clc1ccccc1-c1ccc(/C=N/Nc2nncc(-c3ccccc3)n2)o1	10.7%	-27.4%	/	2µM*	16.4%
C=CCNc1sc(C(=O)c2cccs2)c(N)c1C#N	-5.8%	-5.8%	-13.0%[10 µM]	-4.5%	-0.1%
COc1ccc(S(=O)(=O)c2c(Nc3cccc(C)c3C)sc(C(=O)c3ccccc3)c2N)cc1	/	-4.8%	/	2.9%	-14.4%
Cc1ccc(NC(=O)Cn2c(=O)c(CNc3ccccc3)cc3cc4c(cc32)OCCO4)cc1	/	?	/	-12.9%	?
O=C(CN1CCCCCC1)NCC1CCCO1 (stereo unspecified)	17.1%[9.22 µM]	-9.2%	2.24µM*	-15.5%	3.3%
COc1cc(/C=C(\C#N)C(=O)c2ccc(O)c(O)c2)cc(I)c1O	/	?	0.3%[1.9 µM]	8.91µM*	3.0%
CC(C)Oc1cc(O)c2c(c1)OCC=C2CCC(=O)O	/	/	9.7%[10 µM]	/	/
O=C(COc1ccc(Cl)cc1)OCc1csc(Nc2ccccc2)n1	-9.3%	14.1µM*[quencher]	-37.5%[10 µM]	?	11.5%
CC(C)(C)OC(=O)NCCc1nnc(S(=O)(=O)Cc2ccc(Cl)cc2Cl)o1	20µM*	-5.1%	10.4%[0.074 µM]	?	-18.4%
